The values below come from ChEMBL document CHEMBL1961873, “Compounds: GSK PKIS; Assays: Nanosyn kinase panel” (2012).

What is called inhibition is the change of the read-out against control, counted positive when it falls.

For test [1], the target named is T1, Inhibitor of nuclear factor kappa-B kinase subunit epsilon (Homo sapiens) (UniProt Q14164).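 Further: reported values are averaged percent inhibition figures against human IKKε.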
T1 sequence (whole entry): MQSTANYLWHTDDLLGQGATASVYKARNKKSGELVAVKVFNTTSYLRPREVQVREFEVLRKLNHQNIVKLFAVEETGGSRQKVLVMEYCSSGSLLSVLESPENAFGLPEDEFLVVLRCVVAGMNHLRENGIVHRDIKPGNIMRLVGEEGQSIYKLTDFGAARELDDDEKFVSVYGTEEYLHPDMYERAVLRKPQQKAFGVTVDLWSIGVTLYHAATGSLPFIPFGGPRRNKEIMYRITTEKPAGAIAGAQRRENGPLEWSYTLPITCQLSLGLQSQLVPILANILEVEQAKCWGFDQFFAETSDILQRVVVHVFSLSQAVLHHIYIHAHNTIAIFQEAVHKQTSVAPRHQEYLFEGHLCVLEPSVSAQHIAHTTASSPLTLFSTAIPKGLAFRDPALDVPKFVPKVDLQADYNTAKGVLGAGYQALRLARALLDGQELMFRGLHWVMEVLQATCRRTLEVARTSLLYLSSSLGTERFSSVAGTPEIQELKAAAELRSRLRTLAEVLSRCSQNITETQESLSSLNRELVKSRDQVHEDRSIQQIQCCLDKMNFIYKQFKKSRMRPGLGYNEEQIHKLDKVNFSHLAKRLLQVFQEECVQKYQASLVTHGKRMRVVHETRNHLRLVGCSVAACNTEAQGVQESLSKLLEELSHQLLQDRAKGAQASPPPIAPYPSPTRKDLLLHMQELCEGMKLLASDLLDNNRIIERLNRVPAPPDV
As to conditions: at 1 µM.

Test [2] concerns the target T2, Serine/threonine-protein kinase Nek1 (Homo sapiens) (UniProt Q96PY6).
T2 sequence (whole entry): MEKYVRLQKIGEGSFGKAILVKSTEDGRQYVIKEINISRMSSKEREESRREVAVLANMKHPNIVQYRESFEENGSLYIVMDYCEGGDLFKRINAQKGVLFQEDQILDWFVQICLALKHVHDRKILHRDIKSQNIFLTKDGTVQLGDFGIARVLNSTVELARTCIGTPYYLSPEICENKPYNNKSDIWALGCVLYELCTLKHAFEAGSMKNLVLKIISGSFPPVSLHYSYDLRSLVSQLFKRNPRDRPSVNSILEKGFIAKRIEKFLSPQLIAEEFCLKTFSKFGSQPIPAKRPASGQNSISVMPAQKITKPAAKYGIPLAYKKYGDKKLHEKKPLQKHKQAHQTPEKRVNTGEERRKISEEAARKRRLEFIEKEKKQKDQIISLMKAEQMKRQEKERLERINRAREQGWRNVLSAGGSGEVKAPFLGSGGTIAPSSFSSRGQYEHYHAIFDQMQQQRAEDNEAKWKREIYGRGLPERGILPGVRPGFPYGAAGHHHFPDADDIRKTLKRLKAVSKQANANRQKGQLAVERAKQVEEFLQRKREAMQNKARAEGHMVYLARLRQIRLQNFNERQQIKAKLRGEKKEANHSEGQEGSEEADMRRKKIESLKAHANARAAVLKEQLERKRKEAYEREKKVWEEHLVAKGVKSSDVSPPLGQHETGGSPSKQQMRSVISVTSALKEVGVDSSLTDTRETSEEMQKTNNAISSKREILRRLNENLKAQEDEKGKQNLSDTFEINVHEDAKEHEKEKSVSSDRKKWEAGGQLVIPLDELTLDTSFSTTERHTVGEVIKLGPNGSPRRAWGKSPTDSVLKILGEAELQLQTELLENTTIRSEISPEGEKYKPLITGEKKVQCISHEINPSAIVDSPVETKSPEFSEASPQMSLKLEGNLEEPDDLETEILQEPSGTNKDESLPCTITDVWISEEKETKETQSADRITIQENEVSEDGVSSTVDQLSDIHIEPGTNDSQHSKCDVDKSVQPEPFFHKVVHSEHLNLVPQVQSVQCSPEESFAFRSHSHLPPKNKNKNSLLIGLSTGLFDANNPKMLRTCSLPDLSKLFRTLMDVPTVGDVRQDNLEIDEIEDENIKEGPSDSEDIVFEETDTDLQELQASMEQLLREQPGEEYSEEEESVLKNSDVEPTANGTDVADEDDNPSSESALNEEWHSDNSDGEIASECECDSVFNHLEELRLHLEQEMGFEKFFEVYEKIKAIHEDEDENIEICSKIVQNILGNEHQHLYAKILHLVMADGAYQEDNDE
Particulars: at 0.1 µM.

For test [3], the target named is T2, Serine/threonine-protein kinase Nek1 (Homo sapiens). Particulars: at 1 µM.
The target of test [4] is T3, Serine/threonine-protein kinase Nek2 (Homo sapiens) (UniProt P51955).
T3 sequence (whole entry): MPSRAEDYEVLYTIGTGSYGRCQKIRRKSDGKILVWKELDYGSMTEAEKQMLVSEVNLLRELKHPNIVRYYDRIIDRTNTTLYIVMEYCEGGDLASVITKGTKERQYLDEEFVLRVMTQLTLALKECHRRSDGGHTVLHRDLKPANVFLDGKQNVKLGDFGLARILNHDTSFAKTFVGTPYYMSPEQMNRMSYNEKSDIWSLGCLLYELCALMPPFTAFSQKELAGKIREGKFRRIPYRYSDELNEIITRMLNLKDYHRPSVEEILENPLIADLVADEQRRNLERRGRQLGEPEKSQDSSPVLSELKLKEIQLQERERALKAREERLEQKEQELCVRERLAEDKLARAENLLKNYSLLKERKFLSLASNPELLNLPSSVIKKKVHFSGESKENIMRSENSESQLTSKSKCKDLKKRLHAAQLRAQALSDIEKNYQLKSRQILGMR
As to conditions: at 0.1 µM.

Test [5] concerns the target T3, Serine/threonine-protein kinase Nek2 (Homo sapiens). As to conditions: at 1 µM.
In test [6] the target is Serine/threonine-protein kinase Nek6 (Homo sapiens) (UniProt Q9HC98). As to conditions: at 0.1 µM.
Chain of Serine/threonine-protein kinase Nek6 (Homo sapiens) (Q9HC98 whole entry): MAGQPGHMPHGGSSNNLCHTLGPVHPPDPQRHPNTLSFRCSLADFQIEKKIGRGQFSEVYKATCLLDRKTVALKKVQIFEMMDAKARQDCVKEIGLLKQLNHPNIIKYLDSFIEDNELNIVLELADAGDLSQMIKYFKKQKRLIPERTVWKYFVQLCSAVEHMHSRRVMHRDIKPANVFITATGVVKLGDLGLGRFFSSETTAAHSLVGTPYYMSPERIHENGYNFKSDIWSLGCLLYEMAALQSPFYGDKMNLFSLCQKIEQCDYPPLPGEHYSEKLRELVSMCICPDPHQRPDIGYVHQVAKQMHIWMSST
Test [7] has the same target. As to conditions: at 1 µM.
Test [8] concerns the target Serine/threonine-protein kinase Nek7 (Homo sapiens) (UniProt Q8TDX7). Particulars: at 0.1 µM.
Test [9] shares this target. Particulars: at 1 µM.
Test [10] concerns the target T4, Serine/threonine-protein kinase Nek9 (Homo sapiens) (UniProt Q8TD19).
T4 sequence (whole entry): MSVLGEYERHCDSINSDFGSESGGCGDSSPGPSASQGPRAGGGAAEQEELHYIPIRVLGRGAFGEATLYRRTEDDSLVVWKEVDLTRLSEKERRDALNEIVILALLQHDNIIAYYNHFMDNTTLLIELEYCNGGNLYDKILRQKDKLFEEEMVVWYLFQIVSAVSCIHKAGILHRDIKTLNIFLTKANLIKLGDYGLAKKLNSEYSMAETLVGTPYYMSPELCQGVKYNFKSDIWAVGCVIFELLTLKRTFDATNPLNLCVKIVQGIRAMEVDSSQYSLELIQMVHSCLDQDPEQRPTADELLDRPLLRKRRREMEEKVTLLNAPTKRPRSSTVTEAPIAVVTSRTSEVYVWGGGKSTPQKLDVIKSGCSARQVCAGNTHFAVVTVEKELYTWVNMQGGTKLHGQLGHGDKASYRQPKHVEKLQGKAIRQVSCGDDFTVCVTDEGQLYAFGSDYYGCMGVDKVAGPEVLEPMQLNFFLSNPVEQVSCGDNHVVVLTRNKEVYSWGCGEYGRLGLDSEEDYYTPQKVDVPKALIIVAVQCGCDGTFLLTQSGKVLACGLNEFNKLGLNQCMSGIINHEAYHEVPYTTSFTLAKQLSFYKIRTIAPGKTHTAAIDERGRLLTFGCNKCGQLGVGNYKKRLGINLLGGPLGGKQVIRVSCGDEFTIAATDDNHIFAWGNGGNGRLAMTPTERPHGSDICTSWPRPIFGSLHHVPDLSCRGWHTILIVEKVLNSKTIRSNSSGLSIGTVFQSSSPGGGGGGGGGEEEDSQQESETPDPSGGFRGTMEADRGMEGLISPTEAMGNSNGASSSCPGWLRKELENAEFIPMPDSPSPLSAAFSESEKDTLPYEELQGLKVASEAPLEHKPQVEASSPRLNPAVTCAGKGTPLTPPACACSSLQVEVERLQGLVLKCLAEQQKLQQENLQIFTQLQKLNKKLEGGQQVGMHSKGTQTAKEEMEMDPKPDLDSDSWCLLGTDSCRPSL
As to conditions: at 0.1 µM.

Test [11] has as its target T4, Serine/threonine-protein kinase Nek9 (Homo sapiens). As to conditions: at 1 µM.
In test [12] the target is Serine/threonine-protein kinase PLK1 (Homo sapiens) (UniProt P53350). Particulars: at 0.1 µM.
Chain of Serine/threonine-protein kinase PLK1 (Homo sapiens) (P53350 whole entry): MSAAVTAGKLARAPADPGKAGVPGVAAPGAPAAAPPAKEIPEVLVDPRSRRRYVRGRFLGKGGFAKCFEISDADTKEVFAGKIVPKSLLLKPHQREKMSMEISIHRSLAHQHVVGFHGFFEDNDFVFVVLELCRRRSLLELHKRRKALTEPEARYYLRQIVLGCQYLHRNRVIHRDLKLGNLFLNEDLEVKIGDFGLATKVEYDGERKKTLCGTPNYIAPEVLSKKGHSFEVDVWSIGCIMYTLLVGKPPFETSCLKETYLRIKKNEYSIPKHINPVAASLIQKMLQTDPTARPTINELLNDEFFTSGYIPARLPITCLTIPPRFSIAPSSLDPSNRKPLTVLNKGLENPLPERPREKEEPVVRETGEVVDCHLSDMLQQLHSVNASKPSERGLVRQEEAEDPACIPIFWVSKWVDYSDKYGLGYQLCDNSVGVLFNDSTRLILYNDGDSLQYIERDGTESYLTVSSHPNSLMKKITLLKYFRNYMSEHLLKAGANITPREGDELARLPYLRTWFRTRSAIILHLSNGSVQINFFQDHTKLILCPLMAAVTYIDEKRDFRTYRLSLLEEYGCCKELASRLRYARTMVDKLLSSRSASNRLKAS
For test [13] the target is unchanged. As to conditions: at 1 µM.
Test [14] addresses T5, Dual specificity protein kinase TTK (Homo sapiens) (UniProt P33981).
T5 sequence (whole entry): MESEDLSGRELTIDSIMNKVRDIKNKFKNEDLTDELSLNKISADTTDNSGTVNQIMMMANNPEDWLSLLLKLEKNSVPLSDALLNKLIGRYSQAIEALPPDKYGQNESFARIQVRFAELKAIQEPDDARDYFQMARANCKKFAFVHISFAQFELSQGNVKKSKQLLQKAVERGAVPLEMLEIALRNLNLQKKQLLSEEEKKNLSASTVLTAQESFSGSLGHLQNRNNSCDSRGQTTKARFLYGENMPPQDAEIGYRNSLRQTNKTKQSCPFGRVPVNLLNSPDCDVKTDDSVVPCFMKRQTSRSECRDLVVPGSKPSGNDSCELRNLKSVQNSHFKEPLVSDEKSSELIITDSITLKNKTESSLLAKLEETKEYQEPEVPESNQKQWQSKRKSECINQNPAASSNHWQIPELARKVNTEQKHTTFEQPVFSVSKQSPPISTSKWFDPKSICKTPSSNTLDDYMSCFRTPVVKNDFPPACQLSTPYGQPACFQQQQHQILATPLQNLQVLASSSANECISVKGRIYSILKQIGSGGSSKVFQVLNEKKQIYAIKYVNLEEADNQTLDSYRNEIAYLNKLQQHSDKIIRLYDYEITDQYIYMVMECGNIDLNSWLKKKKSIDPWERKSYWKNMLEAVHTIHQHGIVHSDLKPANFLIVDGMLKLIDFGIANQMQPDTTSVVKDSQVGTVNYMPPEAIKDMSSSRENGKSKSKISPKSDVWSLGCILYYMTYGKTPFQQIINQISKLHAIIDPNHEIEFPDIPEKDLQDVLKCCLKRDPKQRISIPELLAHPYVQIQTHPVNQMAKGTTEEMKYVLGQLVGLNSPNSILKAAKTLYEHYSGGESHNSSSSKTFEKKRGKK
As to conditions: at 0.1 µM.

In test [15] the test system is T6, Receptor-type tyrosine-protein kinase FLT3 (Homo sapiens), P36888 [D835Y].
T6 sequence (whole entry): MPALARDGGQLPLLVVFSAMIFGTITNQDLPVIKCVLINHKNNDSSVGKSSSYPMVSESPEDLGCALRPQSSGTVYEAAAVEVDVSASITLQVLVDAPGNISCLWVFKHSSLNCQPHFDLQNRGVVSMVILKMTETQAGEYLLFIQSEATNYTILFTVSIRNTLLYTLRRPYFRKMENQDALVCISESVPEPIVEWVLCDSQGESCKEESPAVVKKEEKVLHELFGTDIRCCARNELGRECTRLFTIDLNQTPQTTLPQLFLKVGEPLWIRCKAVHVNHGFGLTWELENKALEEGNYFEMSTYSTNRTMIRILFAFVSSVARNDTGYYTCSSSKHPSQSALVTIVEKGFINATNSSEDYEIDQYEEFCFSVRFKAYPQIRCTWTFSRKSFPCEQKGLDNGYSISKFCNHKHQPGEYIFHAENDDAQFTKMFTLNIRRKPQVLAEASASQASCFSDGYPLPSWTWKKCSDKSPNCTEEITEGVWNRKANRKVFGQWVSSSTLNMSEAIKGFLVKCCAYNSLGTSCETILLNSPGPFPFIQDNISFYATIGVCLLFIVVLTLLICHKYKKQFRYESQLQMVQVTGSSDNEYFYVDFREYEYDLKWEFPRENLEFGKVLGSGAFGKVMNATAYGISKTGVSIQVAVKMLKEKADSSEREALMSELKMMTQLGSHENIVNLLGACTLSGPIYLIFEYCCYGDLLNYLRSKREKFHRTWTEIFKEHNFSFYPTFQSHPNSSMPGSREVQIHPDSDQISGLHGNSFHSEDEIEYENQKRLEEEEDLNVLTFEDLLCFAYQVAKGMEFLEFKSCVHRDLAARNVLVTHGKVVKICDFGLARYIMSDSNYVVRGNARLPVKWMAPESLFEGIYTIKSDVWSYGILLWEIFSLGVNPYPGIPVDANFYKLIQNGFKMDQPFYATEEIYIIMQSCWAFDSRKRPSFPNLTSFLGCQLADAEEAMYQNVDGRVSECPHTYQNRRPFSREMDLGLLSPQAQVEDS
As to conditions: at 1 µM.

Test [16] deals with Vascular endothelial growth factor receptor 3 (Homo sapiens) (UniProt P35916). As to conditions: at 0.1 µM.
Chain of Vascular endothelial growth factor receptor 3 (Homo sapiens) (P35916 whole entry): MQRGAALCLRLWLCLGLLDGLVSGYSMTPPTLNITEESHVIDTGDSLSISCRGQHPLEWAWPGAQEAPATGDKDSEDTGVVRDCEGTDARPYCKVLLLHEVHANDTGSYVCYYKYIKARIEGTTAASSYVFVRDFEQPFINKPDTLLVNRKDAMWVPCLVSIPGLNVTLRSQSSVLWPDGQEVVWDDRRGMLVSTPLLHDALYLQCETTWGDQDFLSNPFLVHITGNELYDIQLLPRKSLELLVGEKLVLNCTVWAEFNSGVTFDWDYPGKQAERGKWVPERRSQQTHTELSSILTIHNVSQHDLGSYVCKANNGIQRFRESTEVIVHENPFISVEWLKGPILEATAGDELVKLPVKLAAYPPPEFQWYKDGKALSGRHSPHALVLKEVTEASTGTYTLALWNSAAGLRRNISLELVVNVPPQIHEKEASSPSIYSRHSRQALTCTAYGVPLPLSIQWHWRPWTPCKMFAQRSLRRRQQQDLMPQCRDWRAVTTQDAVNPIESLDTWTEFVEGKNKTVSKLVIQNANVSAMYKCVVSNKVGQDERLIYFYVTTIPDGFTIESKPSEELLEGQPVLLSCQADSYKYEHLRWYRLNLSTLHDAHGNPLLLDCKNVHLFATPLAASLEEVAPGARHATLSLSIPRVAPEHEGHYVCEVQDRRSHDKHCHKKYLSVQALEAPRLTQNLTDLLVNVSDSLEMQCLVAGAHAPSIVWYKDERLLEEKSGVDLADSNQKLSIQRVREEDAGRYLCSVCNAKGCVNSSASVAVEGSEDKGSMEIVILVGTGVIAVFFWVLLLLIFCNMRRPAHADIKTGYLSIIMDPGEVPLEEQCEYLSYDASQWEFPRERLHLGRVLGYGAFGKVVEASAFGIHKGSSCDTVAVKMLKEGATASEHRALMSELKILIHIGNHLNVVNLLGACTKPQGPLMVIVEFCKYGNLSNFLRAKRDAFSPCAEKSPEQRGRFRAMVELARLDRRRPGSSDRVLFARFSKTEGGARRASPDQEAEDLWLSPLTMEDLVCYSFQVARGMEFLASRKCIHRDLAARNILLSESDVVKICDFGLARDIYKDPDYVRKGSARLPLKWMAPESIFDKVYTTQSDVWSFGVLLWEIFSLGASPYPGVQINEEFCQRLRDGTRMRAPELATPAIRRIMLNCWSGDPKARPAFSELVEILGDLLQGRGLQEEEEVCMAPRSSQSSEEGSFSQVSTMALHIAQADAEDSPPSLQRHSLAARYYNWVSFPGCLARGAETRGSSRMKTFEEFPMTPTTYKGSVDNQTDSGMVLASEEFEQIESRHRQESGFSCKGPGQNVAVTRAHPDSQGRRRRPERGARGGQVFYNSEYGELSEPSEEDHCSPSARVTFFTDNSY
Test [17] shares this target. Particulars: at 1 µM.
For test [18], the target named is Macrophage colony-stimulating factor 1 receptor (Homo sapiens) (UniProt P07333). As to conditions: at 0.1 µM.
Chain of Macrophage colony-stimulating factor 1 receptor (Homo sapiens) (P07333 whole entry): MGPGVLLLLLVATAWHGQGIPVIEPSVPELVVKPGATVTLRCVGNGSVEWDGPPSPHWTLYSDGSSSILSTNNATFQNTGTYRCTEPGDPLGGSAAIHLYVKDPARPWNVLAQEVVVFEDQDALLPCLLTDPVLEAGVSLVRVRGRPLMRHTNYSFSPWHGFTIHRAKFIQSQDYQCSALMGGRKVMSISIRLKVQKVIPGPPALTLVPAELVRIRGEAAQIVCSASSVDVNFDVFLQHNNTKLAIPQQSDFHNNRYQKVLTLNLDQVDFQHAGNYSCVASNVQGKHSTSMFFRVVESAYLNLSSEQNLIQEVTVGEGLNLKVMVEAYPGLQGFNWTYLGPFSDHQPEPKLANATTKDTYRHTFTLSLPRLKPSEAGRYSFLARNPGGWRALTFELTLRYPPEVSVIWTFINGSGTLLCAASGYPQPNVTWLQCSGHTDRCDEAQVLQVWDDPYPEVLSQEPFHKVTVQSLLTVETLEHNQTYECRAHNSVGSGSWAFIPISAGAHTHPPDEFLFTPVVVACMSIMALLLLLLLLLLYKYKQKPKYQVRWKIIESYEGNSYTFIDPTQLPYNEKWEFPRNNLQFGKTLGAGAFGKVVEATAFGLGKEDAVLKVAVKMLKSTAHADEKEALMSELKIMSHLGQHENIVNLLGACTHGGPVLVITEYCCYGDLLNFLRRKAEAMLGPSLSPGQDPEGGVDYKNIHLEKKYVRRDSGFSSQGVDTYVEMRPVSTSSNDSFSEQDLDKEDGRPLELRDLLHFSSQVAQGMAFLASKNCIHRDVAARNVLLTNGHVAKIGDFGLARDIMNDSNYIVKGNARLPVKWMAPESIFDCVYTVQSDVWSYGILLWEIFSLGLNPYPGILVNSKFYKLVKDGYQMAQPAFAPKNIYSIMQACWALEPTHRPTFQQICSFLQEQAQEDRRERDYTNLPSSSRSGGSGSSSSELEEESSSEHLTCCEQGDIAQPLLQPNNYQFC
Test [19] shares this target. As to conditions: at 1 µM.
In test [20] the target is Tyrosine-protein kinase Fyn (Homo sapiens) (UniProt P06241). As to conditions: at 0.1 µM.
Chain of Tyrosine-protein kinase Fyn (Homo sapiens) (P06241 2-537 limits assumed): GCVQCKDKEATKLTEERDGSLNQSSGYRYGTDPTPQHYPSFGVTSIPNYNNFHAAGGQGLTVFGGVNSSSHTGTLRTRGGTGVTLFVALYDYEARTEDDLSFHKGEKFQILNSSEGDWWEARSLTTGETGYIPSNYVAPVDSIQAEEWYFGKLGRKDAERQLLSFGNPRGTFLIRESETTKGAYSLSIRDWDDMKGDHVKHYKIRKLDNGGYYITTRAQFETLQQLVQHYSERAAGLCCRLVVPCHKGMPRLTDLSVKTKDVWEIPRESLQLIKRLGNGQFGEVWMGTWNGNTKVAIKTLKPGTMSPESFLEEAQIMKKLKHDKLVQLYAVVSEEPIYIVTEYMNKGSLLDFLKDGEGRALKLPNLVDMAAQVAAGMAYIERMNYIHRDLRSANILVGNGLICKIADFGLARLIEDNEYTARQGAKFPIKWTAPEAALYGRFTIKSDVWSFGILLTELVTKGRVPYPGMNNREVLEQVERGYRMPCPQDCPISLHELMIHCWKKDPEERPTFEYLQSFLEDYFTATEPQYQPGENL

Chain of Serine/threonine-protein kinase Nek7 (Homo sapiens) (Q8TDX7 whole entry, looked up): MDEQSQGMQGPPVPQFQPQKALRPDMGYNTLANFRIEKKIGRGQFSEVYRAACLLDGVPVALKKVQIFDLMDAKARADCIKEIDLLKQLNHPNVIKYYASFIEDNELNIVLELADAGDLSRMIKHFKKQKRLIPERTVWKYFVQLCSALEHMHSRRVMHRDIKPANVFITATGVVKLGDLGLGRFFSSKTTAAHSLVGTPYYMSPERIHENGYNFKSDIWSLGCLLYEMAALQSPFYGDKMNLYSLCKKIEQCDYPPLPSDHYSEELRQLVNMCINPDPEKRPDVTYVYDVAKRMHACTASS

As for `CCCN1CCCC(c2ccc(Nc3nc(Nc4cc(F)ccc4C(N)=O)c4cc[nH]c4n3)c(OC)c2)C1` (stereo not given), the inhibition in [1] amounted to 8.28%; in [2], 3.63%; in test [3], 21.6%; in test [4], 6.55%; in [5], 11.1%; in test [6], 1.92%. For the same compound, the inhibition in test [7] was 3.03%; in test [8], 6.42%; in test [9], 7.03%; in test [10] it was 9.57%; in [11], 12.8%; in test [12], 13.3%. The inhibition in test [13] is 48.1%; in [14], 75.9%; in test [15], 43.4%; in test [16] it was -0.55%; in test [17], 4.1%; in [18], 34.6%. The inhibition in test [19] was determined as 78.6%; in test [20], 3.45%.

Consider `COc1cc2ncnc(Nc3ccc(C)c(O)c3)c2cc1OC`, for which the inhibition came out at 6.95% in test [1]; 3.4% in [2]; 5.46% in test [3]; 5.78% in [4]; 7.02% in test [5]; 3.27% in [6]. Also, the inhibition was 4.18% in test [7]; 4.88% in test [8]; 4.92% in test [9]; 6.41% in test [10]; 11.6% in test [11]; 2.93% in test [12]. Further, the inhibition in test [13] was 2.77%; in [14] it was 9.85%; in [15], 2.41%; in [16] it was 97.5%; in [17], 107%; in [18] it was 4.29%. Besides, the inhibition was 6.14% in [19] and 12.8% in test [20].
